Source: PubChem (National Center for Advancing Translational Sciences (NCATS))
KAT2A inh = inhibitors of human GCN5L2 histone acetyltransferase | Potency, µM (top dose mostly 58.9 µM), without a hit: at the highest dose activity change, negative = inhibition, most hits filed as inhibitors | actives 0.21% (n = 390,000) | Q92830 | GCN5L2 HAT assay, ThioGlo1 CoA-SH fluorescence | AID 504327
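ThioGlo1-coupled HAT assay: 20nM GCN5L2, 70uM acetyl-CoA, 75uM H3(1-25) peptide, pH 7.5. Fluorescence read at 340/540nm at start and after 20 min at room temperature.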
PLK1 PBD inh = blocks phosphopeptide binding to human PLK1 polo-box domain; P53350; Plk1 PBD binding of FITC phosphopeptide, fluorescence polarization; Potency, µM, for inactives: max response, negative = inhibition, most hits filed as inhibitors; actives 2.8% (n = 360,000); further: series mostly up to about 57 µM; nearly all actives have a fitted effect of over 65% in size
VDR inh = inhibitors of human vitamin D receptor; Potency, µM, for inactives: max response, negative = inhibition, usual class: inhibitors; AID 504847; VDR-SRC2-3 peptide fluorescence polarization, 2 h; P11473; actives 0.93% (n = 400,000)
Target sequence (P11473 whole entry, looked up): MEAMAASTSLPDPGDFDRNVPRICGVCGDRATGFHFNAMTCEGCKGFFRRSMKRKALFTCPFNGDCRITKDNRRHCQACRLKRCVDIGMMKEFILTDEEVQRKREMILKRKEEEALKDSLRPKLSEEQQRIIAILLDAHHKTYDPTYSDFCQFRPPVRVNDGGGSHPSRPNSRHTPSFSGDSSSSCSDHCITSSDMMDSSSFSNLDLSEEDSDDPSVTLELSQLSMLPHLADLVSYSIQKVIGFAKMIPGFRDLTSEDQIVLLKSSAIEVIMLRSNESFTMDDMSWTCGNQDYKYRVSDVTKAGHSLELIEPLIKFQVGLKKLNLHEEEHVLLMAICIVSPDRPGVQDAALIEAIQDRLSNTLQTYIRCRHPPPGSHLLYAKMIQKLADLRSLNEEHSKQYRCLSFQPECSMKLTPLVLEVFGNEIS
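Measured by FP: displacement of SRC2-3 coactivator peptide from VDR by library compounds, following a two-hour ambient incubation.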
TDP1 inh = TDP1 (human) enzyme inhibition. recombinant TDP1, AlphaScreen DNA substrate cleavage. Q9NUW8. actives 0.28% (n = 350,000). Potency, µM (titrated, usually from 130 µM), for the others: top-dose activity change, negative = inhibition, usual class: inhibitors. AID 485290; further: nearly all actives have a fitted effect of over 40% in size
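Compounds were preincubated with Tdp1 (1 nM final) for 15 min at room temperature before substrate (15 nM final) started a 5 min reaction; beads (10 ug/ml final) were then added for 10 min before AlphaScreen detection.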
DT40 TDP1 CPT = growth inhibition of DT40 Tdp1-/-;hTDP1 cells with camptothecin (screen for TDP1 inhibitors); chicken DT40 Tdp1-/-;hTDP1 cells + 20 nM CPT, ATP luminescence, 48 h; actives 12% (n = 420,000); AID 686979; Potency, µM (titrated, usually from 46.2 µM), for the others: at the highest dose activity change, negative = growth inhibition, hits mostly inhibitors; further: nearly all actives have a fitted effect of over 55% in size
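Chicken DT40 Tdp1-/- cells stably complemented with human TDP1 were seeded at 400 cells/well in medium containing 20 nM camptothecin, exposed to pin-transferred compounds, and grown at 37 °C for at least 48 hr. Viability was read as ATP luminescence.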
TDP1 cell noCPT = qHTS for Inhibitors of human tyrosyl-DNA phosphodiesterase 1 (TDP1): qHTS in cells in absence of CPT | DT40 Tdp1-/- hTDP1 cells, no CPT, ATP luminescence, 48 h | Potency, µM (titrated, usually from 46.2 µM), without a hit: at the highest dose activity change, negative = growth inhibition, most hits filed as inhibitors | actives 15% (n = 420,000) | AID 686978, 2013; further: nearly all actives have a fitted effect of over 55% in size
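Growth of hTDP1-complemented DT40 Tdp1-knockout cells is measured by ATP luminescence after at least 48 hr compound exposure at 37 °C, with DMSO substituting for the 20 nM CPT used in the parallel screen.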
The depositor's hits bear a star; ? = inconclusive; · = not tested or not shown; [ ] = remark or other dose. An excerpt weighted towards active compounds, which were near 18% of everything screened. The call rests on the fitted dose curve; in most records, active means well fitted curve in the direction sought with a large enough effect; inconclusive means small, poorly fitted or top-dose-only effect, or another doubt; inactive means no such curve, though single readings can be large; an effect the other way counts as inactive or inconclusive. On the % scale 0 is the no-effect control and ±100 the full control effect; potency means the concentration at half of the fitted maximal effect.

SMILES	KAT2A inh	PLK1 PBD inh	VDR inh	TDP1 inh	DT40 TDP1 CPT	TDP1 cell noCPT
O=C1NC[C@H](Cc2ccccc2)N(C[C@@H]2CCCN2C[C@H](Cc2ccccc2)N2C[C@H](Cc3ccccc3)N(CCc3ccccc3)C(=O)C2=O)C1=O	·	-18%	·	·	?	?
CCN(CCn1cccn1)C(=O)c1ccc2nc(Cc3ccc(OC)cc3)oc2c1	-3%	-6%	11%	9%	?	?
O=C(COc1cccc2c1CCNC2=O)Nc1cccc(C(F)(F)F)c1	0%	1%	-15%	0%[0.505 µM]	8.2µM*	16µM*
CCOC(=O)C1CCCN(C(=O)c2cc(F)cc(F)c2)CC1 (centres undefined)	·	-1%	·	·	-8%	7%
CN(C)CC(CCCCC(CN(C)C)C(=O)c1ccccc1)C(=O)c1ccccc1 (centres undefined)	-2%	-4%	-15%	2%	5.8µM*	5.8µM*
CC(=O)Nc1cccc(-c2ccnc3c2CC(C(=O)NCc2ccncc2)O3)c1 (centres undefined)	·	-9%	·	·	-6%	-20%
CCCNC(=O)C1(CC2CC(c3ccccc3)=NO2)CCN(C(=O)C2(C)CC2)CC1 (centres undefined)	·	1%	-18%	·	-7%	-2%
Cc1ccc2c(CN3CCC(C(N)=O)CC3)cc(=O)oc2c1C	-6%	-1%	21%	0%	15%	-30%
[O-][n+]1c2ccccc2[n+]([O-])c2cc(O)ccc21	0%	?	?	·	9.2µM*	13µM*
COc1ccc(C2=CCCCCC2)c(OC)c1OC	·	2%	4%	·	?	?
CCOC(=O)C1CCN(C(=O)c2cc3c(-c4ccc(OC)c(OC)c4)nn(C)c3s2)CC1	-13%	-8%	11%	0%	16µM*	21µM*
Cc1cc(C(=O)CN2C(=O)C(=O)N(Cc3ccccc3)C2=O)c(C)n1-c1ccccc1F	-15%	-15%	16%	3%	-6%	?
Cc1ccc(CN2CCN(Cc3ccc(-n4cccn4)cc3)CC2CCO)cc1 (centres undefined)	-6%	-23%	-10%	0%	-6%	-26%
CCOc1ccc(CCNC(=O)CCc2nnc3ccc(N4CCCCC4)nn23)cc1OCC	?	-11%	6%	·	?	12µM*
Cc1c(O)ccc2c(CN3CCN(Cc4ccccc4)CC3)cc(=O)oc12	-16%	0%	15%	·	-29%	-20%
CC[C@]12c3[nH]c4cc(CCC(=O)N(C)C)ccc4c3CCN1C(=O)[C@@H](CC(=O)NC/C=C(\C)CCC=C(C)C)C[C@@H]2C(=O)N1CCN(C(=O)C2CC2)CC1	-2%	2%	-6%	0%[56.1 µM]	8.2µM*	6.5µM*
Fc1ccc(/C=C/c2nccc3ccccc23)cc1	·	·	·	·	7.1µM*	14µM*
COc1ccc2nc(NC(=O)c3nc(S(=O)(=O)Cc4ccccc4)ncc3Cl)sc2c1	-18%	·	2%	-9%	1µM*	1.3µM*
CCC(C)(C)n1nnnc1C(c1ccc2ncccc2c1)N1CCCCCC1 (centres undefined)	-2%	0%	2%	3%	11µM*	?
O=C(Nc1cccnc1)C1CC(=O)N(c2ccc(F)cc2)C1 (centres undefined)	0%	-1%	-12%	-2%[0.0935 µM]	-7%	-21%
O=C(COC(=O)c1ccccc1C(=O)c1ccc(Cl)cc1)NC(c1ccccc1)c1ccccc1	-24%	-9%	0%	8%	12µM*	15µM*
OCCNC(=S)c1ccccc1	-13%	0%	-6%	5%	-12%	4%
O=C(c1cccnc1)N1N=C(C2CCCCC2)CC1(O)C(F)(F)F (centres undefined)	-9%	-6%	-9%	5%	6.5µM*	8.2µM*
CC(C)CCc1noc(CN2CCN(CC(=O)NC(C)C)CC2)n1	0%	-5%	-10%	·	26µM*	26µM*
NS(=O)(=O)c1ccc(NC(=O)c2ccc(S(=O)(=O)N3CCCCC3)cc2)cc1	-3%	1%	-4%	-4%	-16%	-12%
SMILES	KAT2A inh	PLK1 PBD inh	VDR inh	TDP1 inh	DT40 TDP1 CPT	TDP1 cell noCPT
COc1ccc(S(=O)(=O)NCCCCC(=O)O)cc1C(=O)O	-4%	3%	-10%	3%	19%	10%
Cc1ccc(OC(=S)Nc2ccc(F)cc2)cc1	4%	?	-4%	2%	3%	-14%
CC(=O)C1C(c2cccc(F)c2)c2c(n[nH]c2C)CC1(C)O (centres undefined)	0%	0%	-14%	3%	-9%	-16%
COC(=O)[C@@H]1CCCN1C(=O)c1c(OC)cc(=O)n2c1CCN(Cc1ccc3cccnc3c1)CC2	·	·	·	·	0%	-4%
CC(C)C(c1nnnn1Cc1ccc(F)cc1)N1CCN(C(=O)c2ccco2)CC1 (centres undefined)	0%	-5%	0%	4%	?	16µM*
CCc1ccccc1NC(=O)c1nn(-c2ccc(C)cc2)c(=O)c2c1c1ccccc1n2C	-3%	·	-3%	5%	-7%	-5%
CSc1ccc(CN2CCC(n3nccc3NC(=O)C3CCOC3)CC2)cc1 (centres undefined)	0%	4%	-14%	4%	-9%	-11%
CCCCN(C)C(=O)c1nc2ccccn2c1CN1CCN(C/C=C/c2ccccc2)CC1	1%	-2%	-6%	·	?	26µM*
Cc1cc(C)cc(C(=O)NCC(=O)N2CCN(C(c3ccccc3)c3ccccc3)CC2)c1	-13%	-5%	-3%	·	?	18µM*
Cc1nc(C(=O)N2CCCC(N3CCN(c4ccc(F)cc4)CC3)C2)cs1 (centres undefined)	·	7%	·	·	21µM*	15µM*
CC[C@]12c3[nH]c4cc(-c5ccco5)ccc4c3CCN1C(=O)[C@@H](CC(=O)NC(C)(C)C)C[C@@H]2C(=O)N1CCN(C(=O)C2CC2)CC1	-4%	1%	5%	1%[56.1 µM]	15µM*	21µM*
O=S(=O)(c1ccccc1F)N1CCC(Oc2ccc(-n3cnnn3)cc2)CC1	-9%	0%	-11%	4%	?	23µM*
O=C(Nc1nnc(CCS(=O)(=O)c2ccc(Br)cc2)s1)c1ccc([N+](=O)[O-])cc1	-26%	-6%	-1%	2%	-8%	-8%
S=c1[nH]nc(COc2ccccc2)n1/N=C/c1ccncc1	-4%	-14%	4%	3%	3%	-10%
